Screens deposited in PubChem by National Center for Advancing Translational Sciences (NCATS).
ALDH1A1 inh: qHTS Assay for Inhibitors of Aldehyde Dehydrogenase 1 (ALDH1A1). Aldehyde dehydrogenase 1A1 (Homo sapiens), P00352. Purified ALDH1A1, NADH fluorescence, propionaldehyde substrate. Potency, µM (top dose mostly 75.3 µM), for inactives: top-dose activity, negative = inhibition, hits mostly inhibitors. hit rate 7.3% among 220,000; active = well fitted inhibition curve with a large enough effect, not every such curve was filed as active; inconclusive = small, poorly fitted or top-dose-only effect, or another doubt; inactive = no such curve, though single readings can be large or run the other way;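 note: plate controls were no enzyme wells and a reference inhibitor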
Target sequence (P00352 whole entry, looked up): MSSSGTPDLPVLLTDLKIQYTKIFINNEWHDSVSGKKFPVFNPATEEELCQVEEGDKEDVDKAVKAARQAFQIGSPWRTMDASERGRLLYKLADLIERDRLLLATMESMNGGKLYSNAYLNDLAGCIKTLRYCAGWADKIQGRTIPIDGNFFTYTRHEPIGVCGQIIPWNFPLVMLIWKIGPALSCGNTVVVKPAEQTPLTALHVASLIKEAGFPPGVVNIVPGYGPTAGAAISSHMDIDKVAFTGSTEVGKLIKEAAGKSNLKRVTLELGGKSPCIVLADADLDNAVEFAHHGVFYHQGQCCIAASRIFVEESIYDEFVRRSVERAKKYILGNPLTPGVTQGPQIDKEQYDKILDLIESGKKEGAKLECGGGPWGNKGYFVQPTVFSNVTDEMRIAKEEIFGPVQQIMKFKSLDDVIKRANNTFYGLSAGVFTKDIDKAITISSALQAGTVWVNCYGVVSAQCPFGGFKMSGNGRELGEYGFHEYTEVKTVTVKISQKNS
RORgamma inh: qHTS for inhibitors of ROR gamma transcriptional activity | Drosophila S2 Gal4-RORgamma UAS-luciferase reporter, 20 h | Potency, µM (titrated, usually from 53.6 µM), for the others: at the highest dose activity change, negative = inhibition, actives largely listed as inhibitors | hit rate 5.4% among 310,000 | AID 2551, 2010; note: nearly all actives have a fitted effect of over 60% in size
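In this cell-based reporter format, copper sulfate (700 uM final) drives Gal4–ROR gamma fusion expression from a metallothionein promoter in Drosophila Schneider cells; compounds preincubated 1 hr, reporter read after 20 hr at ambient temperature.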
Gal4-VP16 FLuc: VP16 counterscreen qHTS for inhibitors of ROR gamma transcriptional activity; AID 2546, 2010; Drosophila S2 Gal4-VP16 UAS-luciferase, luminescence, 20 h; hit rate 3.5% among 310,000; Potency, µM (titrated, usually from 53.6 µM), without a hit: top-dose activity, negative = inhibition, usual class: inhibitors;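 note: Gal4-VP16 expression switched on by copper sulfate through the metallothionein promoter; nearly all actives have a fitted effect of over 50% in size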
Sfp inh: qHTS Assay for Inhibitors of Bacillus subtilis Sfp phosphopantetheinyl transferase (PPTase); 4'-phosphopantetheinyl transferase ffp (Bacillus subtilis), Q9F4F7; Biochemical Sfp PPTase activity, qHTS; Potency, µM, for inactives: largest response in the series, negative = inhibition, actives largely listed as inhibitors; hit rate 3.5% among 310,000; AID 1490, 2009;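 note: the enzyme is Sfp with the accession as filed and its product quenches rhodamine fluorescence; 0% = enzyme reaction without inhibitor and -100% = no enzyme wells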
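Fluorescence-quenching assay: 15 nM Sfp-PPTase preincubated 15 min at room temperature with compound, then 5 uM rhodamine-CoA and 12.5 uM BHQ-2-labelled YbbR peptide added. Fluorescence (ex 525/em 598 nm) read at start and after 30 min; difference gives rate.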
PLK1 PBD inh: qHTS for Inhibitors of PLK1-PDB (polo-like kinase 1 - polo-box domain): Primary Screen; Plk1 PBD binding of FITC phosphopeptide, fluorescence polarization; hit rate 2.8% among 360,000; Serine/threonine-protein kinase PLK1 (Homo sapiens), P53350; Potency, µM, inactives show max response, negative = inhibition, hits mostly inhibitors; note: series mostly up to about 57 µM; nearly all actives have a fitted effect of over 65% in size
An asterisk follows results filed as active; ? = inconclusive; nt = not tested or not shown; ! = not active in a repeat; [ ] = remark or other dose. Compounds with a hit are over-represented: about 12% of the library has one in this group of screens. Unless noted, calls come from the whole dose curve; as a rule, active = well fitted curve in the direction sought with a large enough effect; inconclusive = small, poorly fitted or top-dose-only effect, or another doubt; inactive = no such curve, though single readings can be large; an effect the other way counts as inactive or inconclusive. Unless noted, % is set by controls: 0 for no effect and ±100 for the full control effect; potency is the fitted concentration of half-maximal effect.

SMILES	ALDH1A1 inh	RORgamma inh	Gal4-VP16 FLuc	Sfp inh	PLK1 PBD inh
CC(C)CCOP(=O)(c1ccc(N(C)C)cc1)C(O)c1ccc(Cl)cc1Cl (stereo not drawn)	nt	-0.4%	-10.0%	?	1.0%
CC/C(=N\NC(=S)Nc1ccccc1)c1c(O)[nH]c(=O)[nH]c1=O	nt	5.62µM*	?	22.4µM*	-1.0%
CC1CC2OC2/C=C\C=C/C(=O)Cc2c(Cl)c(O)cc(O)c2C(=O)O1 (stereo not drawn)	22.4µM*	7.94µM*	10µM*	-7.6%	nt
CCCCCOc1c(OC)ccc2cc(C(=O)NCc3ccc4c(c3)OCO4)c(=O)[nH]c12	?	10.1%	-11.9%	-6.8%	nt
Cc1nc2ccc(Nc3nc4cc(S(=O)(=O)N5CCOCC5)ccc4o3)cc2s1	3.55µM*	-1.4%	-0.8%	?	4.74µM*
COC(=O)C1C(=O)C=C(Nc2ccc(F)cc2F)CC1c1ccccc1 (stereo not drawn)	?	?	-16.6%	9.5%	-8.8%
CN(C)CCO	0.9%	30.0%	2.2%	4.0%	nt
Cc1ccc2c(c1)C1CN(C)CCC1N2C(=O)c1ccc(Br)o1 (stereo not drawn)	22.4µM*	-1.0%	-6.4%	-6.1%	-3.4%
Cc1ccsc1/C=N/NC(=O)c1cccc(S(=O)(=O)Nc2ccccc2Cl)c1	9.4%	2.51µM*	3.16µM*	10.5%	-26.5%
O=C1NC(=O)C(=Cc2ccc3c(c2)OCO3)C(=O)N1	?	-2.4%	7.6%	50.1µM*	nt
O=C1NC(=S)NC(=O)C1=Cc1ccc(OCC(=O)N2CCCC2)cc1	nt	12.1%	-3.1%	20µM*	15µM*
Oc1ccc(C[C@H]2NCCc3cc(O)c(O)cc32)cc1O	nt	-29.2%	?	70.8µM*	-9.2%
O=C(c1c[nH]c(C(=O)C(Cl)(Cl)Cl)c1)c1ccccc1Cl	?	-29.4%	?	0.4%	-17.7%
CC(C)N(CC[C@@](C(N)=O)(c1ccccc1)c1ccccn1)C(C)C	17.4%[20.9 µM]	0.9%[16.9 µM]	-9.0%[17 µM]	11.3%	nt
Nc1ccc([N+](=O)[O-])cc1O	-3.7%	22.6%	?	nt	nt
CC1(C)C(C(=O)N2CCN(c3ccc(Cl)cc3)CC2)C1(C)C	nt	18.8%	-11.2%	-2.9%	-11.3%
COc1ccc(-n2c(=S)[nH]c3c(sc(=S)n3-c3ccccc3)c2=O)c(OC)c1	3.16µM*	-21.2%	-4.3%	14.1µM*	2.38µM*
O=C(Cl)C(Cl)(Cl)Cl	-5.2%	-2.9%	1.9%	nt	nt
CCCCN1CC(O)=C(c2nc3ccccc3s2)C1=N	?	34.6%	16.9%	5.7%	-12.3%
CN1C(=O)C(=Cc2ccccc2OCc2ccc(Cl)cc2)C(=O)N(C)C1=O	17.8µM*	-2.8%[10 µM]	3.6%	50.1µM*	10.6µM*
ClC(Cl)Br	3.2%	-2.2%	-6.4%	nt	nt
COc1cc2[nH]c(=S)n(-c3ccccc3)c(=O)c2cc1OC	1.58µM*	3.98µM*	-29.9%	3.0%	-3.0%
Cc1ccc2c(c1)CC1(CN2C)C(=O)NC(=O)N(C(C)C)C1=O (stereo not drawn)	?	16.3%	0.9%	1.0%	?
CN(C)C(CSC(N)=O)CSC(N)=O	nt	33.6%	1.8%	-27.7%	nt
O=S(=O)(Nc1c(O)ccc2ccccc12)c1ccc(F)cc1	nt	nt	nt	nt	10.6µM*
SMILES	ALDH1A1 inh	RORgamma inh	Gal4-VP16 FLuc	Sfp inh	PLK1 PBD inh
COC(=O)[C@H]1C[C@H]2CC[C@H](O)C[C@H]2N1CC1CC1	-4.7%	14.4%	2.0%	11.5%	nt
COc1cc2c(cc1/C=C/[N+](=O)[O-])OCO2	?	7.94µM*	?	-21.0%	?
Cc1sc(-n2c(C)cc(C=C3C(=O)NC(=O)NC3=O)c2C)c(C#N)c1C	0.631µM*	25.9%	-25.8%	50.1µM*	?
O=C1NC(=O)C(Sc2ccccc2[N+](=O)[O-])C(=O)N1	nt	0.3%	-0.6%	20µM*	2.99µM*
C[C@@]12CC3CC(N)(C1)C[C@@](C)(C3)C2	-4.8%[20.9 µM]	3.9%[16.9 µM]	9.9%[17 µM]	21.6%	nt
CCCCC(=O)Cl	?	15.0%	4.6%	nt	nt
O=C(c1sc2ccccc2c1Cl)N1CCC2(CC1)OCCO2	10µM*	?	-0.6%	14.9%	-5.4%
COC1(C)CC(c2ccccc2)c2c(c3ccccc3oc2=O)O1 (stereo not drawn)	nt	25.6%	-3.1%	-5.2%	nt
O=C1NC(=O)N(c2ccc3c(c2)OCO3)C(=O)/C1=C/c1ccc(N2CCCC2)o1	-3.1%	3.7%	-10.4%	-8.9%	70.5%
Cc1c(N=Nc2c(O)n(-c3ccc(Br)cc3)c(=O)[nH]c2=O)c(=O)n(-c2ccccc2)n1C	-16.3%	8.8%	-2.0%	-27.7%	-6.7%
CC1CC(C)CN(CC(=O)c2ccc(OC(F)F)cc2)C1 (stereo not drawn)	1.26µM*	-10.1%	-15.1%	0.4%	-2.3%
O=C(O)CNC(=O)c1ccc([As](=O)(O)O)cc1	4.2%[13.5 µM]	nt	nt	nt	nt
Cc1ccc(C(=O)C2CN3CCC2CC3)cc1 (stereo not drawn)	28.2µM*	4.8%[0.365 µM]	nt	4.1%	-2.5%
O=[N+]([O-])c1ccc(O)c([N+](=O)[O-])c1	?	?	22.4µM*	5.9%	-4.7%
Cc1cc(/C=C2\C(=O)NC(=O)N(c3ccc(Cl)cc3)C2=O)c(C)n1-c1sc2c(c1C#N)CCCC2	0.251µM*	4.3%	5.5%	31.6µM*	1.19µM*
O=C1NC(=O)N(c2ccc3c(c2)OCO3)C(=O)/C1=C/c1cccs1	?	3.3%	?	11.2µM*	2.12µM*
S=c1[nH]nc(-c2ccccc2)n1CC1CCCO1 (stereo not drawn)	?	-13.3%	-15.7%	?	-8.7%
CN(CCc1ccc(Cl)c(Cl)c1)[C@H]1CCCC[C@H]1N1CCCC1	25.1µM*	-26.2%	5.0%	?	nt
O=C1Nc2ccccc2C1Cc1nc2ccccc2c(=O)n1-c1ccccc1 (stereo not drawn)	nt	-5.5%	-2.7%	-5.0%	21.2µM*
CCCCCSc1cc(OC)c(CCN)cc1OC	-12.8%	7.08µM*	?	?	-5.7%
CC(=O)NC(Cc1ccc(N(CCCl)CCCl)cc1)C(=O)NC(C(=O)O)C(C)C (stereo not drawn)	-14.3%	0.0%	-2.6%	8.0%	-4.5%
CSc1ccc(CN2CCN(C(=O)COc3cccc(C)c3)CC2)cc1	?	?	2.9%	70.8µM*	-8.8%
CCCCNC(=O)Oc1c(Br)cc2sc(=O)oc2c1Br	nt	-3.4%	-7.3%	11.2µM*	nt
Nn1cnnc1	12.1%	-5.9%	4.7%	nt	nt
O=C(Cc1ccccc1)N1CCN(Cc2cccnc2)CC1	?	6.1%	1.7%	79.4µM*	-6.4%
